Sm TGR inh: inhibitors of Schistosoma mansoni thioredoxin glutathione reductase; Q962Y6; purified TGR, DTNB reduction, TNB absorbance 405 nm; Potency, µM (top dose mostly 114 µM), without a hit: at the top dose activity change, negative = inhibition, actives largely listed as inhibitors; 360,000 compounds, 3% hits; note: % is set by controls: 0 for no effect and ±100 for the full control effect; nearly all actives have a fitted effect of over 60% in size
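TGR 20 nM + NADPH 100 uM (dispensed conc.), cpd preinc 15 min RT; start with NADPH (500 uM addition) then DTNB (15 mM addition). Kinetic TNB absorbance, 405 nm filter. Four-parameter Hill fit across titration.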
NS1 inh: influenza NS1 inhibition; Potency, µM (titrated, usually from 46.1 µM), for the others: at the highest dose activity, positive = more growth; 270,000 compounds, 0.4% hits; AID 2326; calls by dose curve; note: actives are rising curves; nearly all actives have a fitted effect of over 50% in size
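A cell-based growth assay was used: compounds that relieve NS1-induced slow growth of budding yeast raise OD600. Assay medium was yeast nitrogen base with ammonium sulphate and -URA supplement, pH 6.0, with 2% galactose.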
SARS PLP yeast: inhibitors of SARS-CoV papain-like protease in yeast. S. cerevisiae expressing SARS-CoV PLpro, growth rescue. Potency, µM (top dose mostly 32.9 µM), for the others: at the highest dose activity, positive = growth rescue, hits mostly activators. 330,000 compounds, 0.19% hits. AID 485353; calls by dose curve; note: 0% is about no effect; nearly all actives have a fitted effect of over 55% in size
RE007 growth inh: less growth of the S. pombe RE007 Vpr strain | S. pombe RE007 Vpr strain, BacTiter-Glo ATP luminescence, 24 h | Potency, µM (doses to about 92.2 µM), inactives show at the top dose activity change, negative = less growth, hits mostly inhibitors | AID 651644 | 360,000 compounds, 0.21% hits; active = well fitted falling curve with a large enough effect; inconclusive = small, poorly fitted or top-dose-only effect; inactive = no such curve, though single readings can be large or run the other way; note: % is set by controls: 0 for no effect and ±100 for the full control effect; nearly all actives have a fitted effect of over 50% in size
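Fission yeast RE007 carrying one integrated HIV-1 vpr copy, seeded at OD 0.01 in PMG+AL medium with 23 nL pinned compound. Grown 24 h at 30 degrees; viability read by BacTiter-Glo luminescence after 5 min.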
LmPK inhibitor: LmPK (Leishmania mexicana) enzyme inhibition | Q27686 | purified LmPK, Kinase-Glo ATP luminescence, 1 h | Potency, µM (series often up to 57.5 µM), for inactives: at the top dose activity change, negative = inhibition, actives largely listed as inhibitors | 290,000 compounds, 0.37% hits; note: % is set by controls: 0 for no effect and ±100 for the full control effect
Target sequence (Q27686 whole entry, looked up): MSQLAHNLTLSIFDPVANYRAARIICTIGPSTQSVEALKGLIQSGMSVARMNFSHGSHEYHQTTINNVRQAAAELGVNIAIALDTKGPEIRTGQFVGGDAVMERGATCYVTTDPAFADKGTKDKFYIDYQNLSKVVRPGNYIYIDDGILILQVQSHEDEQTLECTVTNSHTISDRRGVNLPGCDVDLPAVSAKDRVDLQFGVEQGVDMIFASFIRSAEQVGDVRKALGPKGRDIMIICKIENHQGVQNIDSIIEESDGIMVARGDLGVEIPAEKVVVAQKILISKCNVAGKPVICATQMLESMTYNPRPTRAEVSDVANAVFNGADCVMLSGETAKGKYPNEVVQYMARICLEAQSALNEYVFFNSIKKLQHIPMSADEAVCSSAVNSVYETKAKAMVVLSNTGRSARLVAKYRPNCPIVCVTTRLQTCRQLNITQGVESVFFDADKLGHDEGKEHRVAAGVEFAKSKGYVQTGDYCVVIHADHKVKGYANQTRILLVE
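Pyruvate kinase activity monitored as ATP production (luciferase luminescence). Conditions: 0.1 nM enzyme, 0.5 mM PEP, 0.1 mM ADP, 1 h, RT; normalized against uninhibited and no-enzyme wells.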
Tb PYK inh: inhibitors of Trypanosoma brucei pyruvate kinase; TbPYK enzyme, Kinase-Glo Plus ATP luminescence, 45 min; AID 624173; 410,000 compounds, 0.12% hits; Potency, µM (highest dose often 76.8 µM), inactives show at the highest dose activity, negative = inhibition, hits mostly inhibitors; Q57TT1; note: % is set by controls: 0 for no effect and ±100 for the full control effect; nearly all actives have a fitted effect of over 50% in size
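TbPYK + substrate in 50 mM TEA pH 7.2, 100 mM KCl, 10 mM MgCl2, 0.05% BSA, 0.01% Tween-20; cpd pinned; ADP 130 uM final; 45 min RT; Kinase-Glo Plus 10 min; luminescence endpoint.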
* marks the source's active call; other numbers are inactive results; u = inconclusive; x = no result given; [ ] = another dose, or the depositor's remark. In the library only some 3.3% were active in any assay of this set; here they are far more common. Unless noted, calls come from the whole dose curve; as a rule, active = well fitted curve in the direction sought with a large enough effect; inconclusive = small, poorly fitted or top-dose-only effect, or another doubt; inactive = no such curve, though single readings can be large; an effect the other way counts as inactive or inconclusive. Potency is the fitted concentration of half-maximal effect.

SMILES	Sm TGR inh	NS1 inh	SARS PLP yeast	RE007 growth inh	LmPK inhibitor	Tb PYK inh
COc1cc(/C=N\NC(=O)CN2CCOCC2)ccc1OCC(=O)Nc1ccc(C)c(C)c1	89µM*	-11%	-2%	22%	1%	-2%
Cn1c(=NC(=O)CCl)sc2ccccc21	25µM*	-55%	-7%	u	-5%	2%
O=c1[nH]c(C2CCCN(S(=O)(=O)c3ccccc3)C2)nc2c1nnn2Cc1ccccc1F (stereo not drawn)	0%	-42%	5%	0%	2%	6%
COc1ccc(C(=O)NC(=S)Nc2ccc(CN3CCOCC3)cc2)cc1Cl	14µM*	-6%	5%	-5%	-9%	2%
CCOc1ccc(OC(=O)c2sc3ncn(Cc4cccc(F)c4)c(=O)c3c2C)cc1	13%	x	x	x	x	3%
Cc1scc(-c2n[nH]c(=S)n2Cc2ccccc2)c1C	-14%	-10%	u	-8%	u	3.2µM*
Cc1ccc(Sc2c([N+](=O)[O-])ncn2C)cc1	u	6%	8%	-2%	-5%	4%
CCCCCCCCCCCCCCCCC(C(=O)O)C(O)(CC(=O)O)C(=O)O (stereo not drawn)	x	x	x	x	x	2%
CC(=O)Nc1nc2n(n1)C(c1ccccc1)C=C(c1ccccc1)N2 (stereo not drawn)	4µM*	16%	2%	5%	-3%	-7%
C[C@@H]1Cc2c(O)c(O)cc(O)c2C(=O)O1	u	-1%	-1%	14%	3%	0%
O=C(c1ccc(CS(=O)(=O)c2ccc(Br)cc2)o1)N1CCN(c2ncccn2)CC1	50µM*	0%	-5%	7%	0%	-2%
O=C(/C=C/c1ccc2c(c1)OCO2)NCc1ccco1	40µM*	11%	-1%	9%	-5%	0%
CC(C)(C)c1cc(C#N)cc(Br)c1OP(=O)(Oc1c(Br)cc(C#N)cc1C(C)(C)C)c1ccccc1	x	-6%	x	x	x	x
O=C(O)CNC(=O)c1ccccc1O	x	8%	x	x	x	x
CCNC(=O)COC(=O)c1cc(-c2ccco2)nc2ccccc12	16µM*	5%	-1%	-1%	-2%	-9%
CCOc1cccc2cc(-c3nc(-c4ccccc4C)no3)c(=O)oc12	-5%	x	x	x	x	-1%
O=C(Cn1cc(SCc2ccccc2F)c2ccccc21)N1CCCCCC1	4%	x	x	x	x	-2%
COc1ccc(N=C2S/C(=C\c3cc(C)n(C)c3C)C(=O)N2C)cc1	50µM*	u	-5%	-4%	-3%	-14%
CCN(CC)c1nn2c(=O)c(C(=O)NCc3ccc(OC)cc3OC)cnc2s1	u	x	x	x	x	1%
N/C(=N\N=C\c1ccc(Cl)cc1)N/N=C/c1ccc(Cl)cc1	x	x	x	x	x	-5%
Cc1ccc(CN2CCNC(=O)C2CC(=O)O)o1 (stereo not drawn)	45µM*	2%	-3%	12%	4%	-2%
Cn1cccc1C(=O)N1CCC[C@@]2(CCN(C(c3ccccc3)c3ccccc3)C2)C1	x	x	x	x	x	-4%
COc1ccc(S(=O)(=O)N2CCC(C(=O)N[C@H](C(=O)NC3CCCC3)C(C)C)CC2)cc1	89µM*	1%	-2%	5%	-1%	-7%
C#CCOCCOCCOCCNc1nc(N2CCN(C(=O)CCCCCCCCCCNC(=O)[C@H](CCC(=O)O)n3cc(CCCCCN)nn3)CC2)nc(N2CCN(C(=O)CCCCCCCCCCNC(=O)[C@@H]([C@H](C)O)n3cc(C)nn3)CC2)n1	-31%	x	-2%	3%	x	-8%
COc1cccc(NC(=O)c2cc(-c3ccc(C)o3)nc3ccccc23)c1	35µM*	18%	-4%	-14%	-10%	-21%
SMILES	Sm TGR inh	NS1 inh	SARS PLP yeast	RE007 growth inh	LmPK inhibitor	Tb PYK inh
COc1ccc2cc1Oc1ccc(cc1)C[C@H]1c3cc(c(OC)cc3CCN1C)Oc1c(OC)c(OC)cc3c1[C@@H](C2)N(C)CC3	35µM*	11%	8%	-8%	x	2%
CCOC(=O)c1ccc(NC(=O)C(=O)NCc2ccc(/C=C(/C#N)C(=O)NCCOC)o2)cc1	6%	x	2%	-5%	-2%	-3%
Clc1ccccc1-c1nnc2sc(-c3cccs3)nn12	-6%	-34%	22µM*	15%	2%	-8%
Cc1nn(-c2ccccc2)c2nc(-c3ccco3)cc(C(=O)O)c12	u	13%	-2%	-24%	16%	-11%
COc1cc(C(=O)O/N=C2\C=CC(=O)C=C2C)cc(OC)c1OC	3.2µM*	10%	0%	-15%	-3%	-18%
O=C(Cn1ncc2c([nH]c3ccccc32)c1=O)NCc1cccc(Cl)c1	-10%	x	x	x	x	4%
Cc1ccccc1CN1CCN(C(=O)CC(C)C)CC1	50µM*	-18%	-7%	5%	24%	12%
Oc1ccc(CN2CCc3ccccc3C2)c2cccnc12	32µM*	-37%	x	u	5%	4%
COCC1CCN(Cc2c(C(=O)N3CCc4ccccc4C3)nc3ccc(Cl)cn23)C1 (stereo not drawn)	20µM*	25%	-7%	-1%	-4%	0%
O=C(/C=C/c1ccco1)Nc1scc(-c2ccccc2)c1C(=O)O	8.9µM*	-46%	-3%	u	-19%	-16%
CC(=O)c1ccc(NC(=O)c2ccc3nc(-c4ccco4)c(-c4ccco4)nc3c2)cc1	0.79µM*	5%	-1%	-4%	0%	u
CCCCc1nc2c(c3c1C[C@H](C)OC3)CN(S(=O)(=O)c1c(C)noc1C)CC2	x	x	x	x	-1%[11.5 µM]	x
CC(=O)Oc1ccc(N2C(=O)C3C(C2=O)C(C(=O)c2ccc(Cl)cc2)N2CCCC32)cc1 (stereo not drawn)	20µM*	-10%	0%	-18%	1%	-28%
Nc1sc2c(c1C(=O)NC1CCS(=O)(=O)C1)CCCC2 (stereo not drawn)	22µM*	-30%	0%	0%	-3%	u
